Assay results reported in PubChem BioAssay (NCI).
This is part of a sample that, as a whole, favours compounds with a hit. Of some 79,000 tested, about 15% had one in any assay. A number with no mark means an inactive call. Cut-off read from the data, not from the text of the source: active = growth inhibition above about 70%; inactive = the rest.

experiment: NCI Yeast Anticancer Drug Screen. Data for the bub3 strain (AID 167); details: S. cerevisiae bub3 mutant strain, at 50.0 µM, hits give high values
Outline: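 Inhibition values come from growth of compound-treated mutant yeast normalised to vehicle-treated controls.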

Row | SMILES | growth inhibition [%]
1 | N#Cc1nc(-c2cc([N+](=O)[O-])cc([N+](=O)[O-])c2)oc1N | 0.05
2 | O=C(Nc1ccc(Cl)cc1C(=O)O)c1ccc([N+](=O)[O-])cc1 | 23.9
3 | O=CCC1CCCCC1 | 22.1
4 | CC(C)(C)C(=CS(=O)/N=C/c1ccccc1)C(C)(C)C (stereo unspecified) | -37
5 | COC(=O)/C=C/C(=N/N(C)c1ccccc1)c1ccccc1 | 11
6 | CC1CCC2(CC1)NN=c1s/c(=C\c3ccc(O)cc3)c(=O)n1N2 (stereo unspecified) | -21.2
7 | CCN(CC)CC(=O)Nc1c(C(N)=O)nnn1Cc1cc(Cl)c(C(=O)c2ccc(Cl)cc2)c(Cl)c1 | 15.9
8 | O=c1[nH]c2ccccc2c(O)c1-c1ccccc1 | -22.5
9 | COC(=O)Oc1ccc(Cl)cc1Cl | -8.25
10 | CC(C)(C)OC(=O)NC1CC=CCC1NC(=O)OC(C)(C)C (stereo unspecified) | -17.8
11 | CC(C)(C)C(=O)/C(O)=C\c1ccccc1 | 10.9
12 | CCCS(CCC)=NS(=O)(=O)c1ccc(C)cc1 | 11.6
13 | CC(N)C(=O)NC(C(=O)NC1C(O)OC(CO)C(O)C1O)C(C)C (stereo unspecified) | 7.1
14 | CCN1C(=O)c2cc(=O)[nH]c(O)c2C1C (stereo unspecified) | -2.65
15 | O=C1C=CC(Nc2ccc(Cl)c(Cl)c2)C1Nc1ccc(Cl)c(Cl)c1 (stereo unspecified) | 26.7
16 | CN(C)CCCNc1nnc(NCCCN(C)C)c2[nH]cnc12 | 6.5
17 | COC1=CC(=O)C2CC=C(C)CC2(C)C1=O (stereo unspecified) | -0.05
18 | CN1c2ccccc2C2CC(CC#N)CC(=O)C21 (stereo unspecified) | -20.2
19 | CC1=CC=CNC1(N)Br (stereo unspecified) | 7.55
20 | CCc1nnc(N)o1 | -13.7
21 | CCC(C)CCOC(=O)c1ccc(N=Cc2ccc(C=Nc3ccc(C(=O)OCCC(C)CC)cc3)cc2)cc1 (stereo unspecified) | 43.4
22 | O=C1NC(CN2CCCCC2)C(=O)NC1CN1CCCCC1 (stereo unspecified) | -20.1
23 | Cc1ccc(S(=O)(=O)/C=C\S(=O)(=O)c2ccc(C)cc2)cc1 | 3.15
24 | O=C(CNC(=O)OCc1ccccc1)NCCNCCNC(=O)CNC(=O)OCc1ccccc1 | 8.45
25 | Cc1cc(C)c2c(SCc3ccc(Cl)cc3Cl)nc(N)nc2n1 | 7.1
26 | CC(=O)Nc1c(C)ccc([N+](=O)[O-])c1C | 2.7

experiment: NCI Yeast Anticancer Drug Screen. Data for the mlh1 rad18 strain (AID 175); details: S. cerevisiae mlh1 rad18 strain growth inhibition; at 50.0 µM; hits give high values
Outline: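 Read-out is yeast growth inhibition, calculated against vehicle-only controls. The compound was applied to a strain engineered with DNA damage repair alterations.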

Row | SMILES | growth inhibition [%]
27 | CC1(c2ccc(C(O)c3ccccc3)s2)OCCO1 (stereo unspecified) | 15.6
28 | CCCCCCC(O)C/C=C/CCCCCC/C(C(=O)OC)=C(/O)C(=O)OCC (stereo unspecified) | 1.1
29 | CCCCCc1c(-c2n[nH]c(C)c2CCCCC)n[nH]c1C | 1.8
30 | Cc1cccc(CCSCCc2cccc(C)[n+]2[O-])[n+]1[O-] | 1.8
31 | O=C(Nc1ccc(Cl)cc1)OC(C(=O)c1ccccn1)c1ccccn1 (stereo unspecified) | 8.5
32 | CC(C)(O)c1cc(=O)n(-c2ccccc2)[nH]1 | -5.1
33 | O=C(Cc1ccccc1)OCC(=O)c1ccc(-c2ccccc2)cc1 | -5.15
34 | O=C(Nc1ccccc1)c1ccccc1C(O)(c1ccccc1)c1ccc(Cl)cc1 (stereo unspecified) | 56.3
35 | CCOC(=O)C1/C(=N\N=C2\c3c(nnp3N(CCOS(C)(=O)=O)CCOS(C)(=O)=O)C(C(=O)OCC)C(c3ccc(OC(C)=O)cc3)C2C(=O)OCC)c2c(nnp2N(CCOS(C)(=O)=O)CCOS(C)(=O)=O)C(C(=O)OCC)C1c1ccc(OC(C)=O)cc1 (stereo unspecified) | -4.5
36 | CCCCCCCCCCCCCCCCCC(=O)Oc1ccc(OCc2ccccc2)cc1 | -16.6
37 | Nc1nc(N)nc(CC(=O)O)n1 | -36.7
38 | N#Cc1c2c(c(-c3cccs3)n(C3OC(CO)C(O)C(O)C3O)c1=S)CCc1ccccc1-2 (stereo unspecified) | 1.6
39 | CN(C)C=Nc1c(Br)cc(Br)c2nonc12 | -8.45
40 | COc1ccccc1NC(=O)CC(=O)N1N=C(N2c3ccccc3Sc3ccccc32)CC1c1ccccc1 (stereo unspecified) | -66.5
41 | N#Cc1nc(-c2cc([N+](=O)[O-])cc([N+](=O)[O-])c2)oc1N | -8.6
42 | O=C(Nc1ccc(Cl)cc1C(=O)O)c1ccc([N+](=O)[O-])cc1 | 53.2
43 | O=CCC1CCCCC1 | 6.25
44 | CC(C)(C)C(=CS(=O)/N=C/c1ccccc1)C(C)(C)C (stereo unspecified) | -9.85
45 | COC(=O)/C=C/C(=N/N(C)c1ccccc1)c1ccccc1 | -5.15
46 | CC1CCC2(CC1)NN=c1s/c(=C\c3ccc(O)cc3)c(=O)n1N2 (stereo unspecified) | -19.9

Row | SMILES | growth inhibition [%]
47 | CCN(CC)CC(=O)Nc1c(C(N)=O)nnn1Cc1cc(Cl)c(C(=O)c2ccc(Cl)cc2)c(Cl)c1 | -36.1
48 | O=c1[nH]c2ccccc2c(O)c1-c1ccccc1 | 0.65
49 | COC(=O)Oc1ccc(Cl)cc1Cl | 5.7
50 | CC(C)(C)OC(=O)NC1CC=CCC1NC(=O)OC(C)(C)C (stereo unspecified) | -29.1
51 | CC(C)(C)C(=O)/C(O)=C\c1ccccc1 | -1.2
52 | CCCS(CCC)=NS(=O)(=O)c1ccc(C)cc1 | -9.65
53 | CC(N)C(=O)NC(C(=O)NC1C(O)OC(CO)C(O)C1O)C(C)C (stereo unspecified) | -5.75
54 | CCN1C(=O)c2cc(=O)[nH]c(O)c2C1C (stereo unspecified) | 10.9
55 | O=C1C=CC(Nc2ccc(Cl)c(Cl)c2)C1Nc1ccc(Cl)c(Cl)c1 (stereo unspecified) | 45
56 | CN(C)CCCNc1nnc(NCCCN(C)C)c2[nH]cnc12 | -4.35
57 | COC1=CC(=O)C2CC=C(C)CC2(C)C1=O (stereo unspecified) | -3.8
58 | CN1c2ccccc2C2CC(CC#N)CC(=O)C21 (stereo unspecified) | 20.2
59 | CC1=CC=CNC1(N)Br (stereo unspecified) | -4.9
60 | CCc1nnc(N)o1 | -14.2
61 | CCC(C)CCOC(=O)c1ccc(N=Cc2ccc(C=Nc3ccc(C(=O)OCCC(C)CC)cc3)cc2)cc1 (stereo unspecified) | 29.9
62 | O=C1NC(CN2CCCCC2)C(=O)NC1CN1CCCCC1 (stereo unspecified) | 0
63 | Cc1ccc(S(=O)(=O)/C=C\S(=O)(=O)c2ccc(C)cc2)cc1 | 2.7
64 | O=C(CNC(=O)OCc1ccccc1)NCCNCCNC(=O)CNC(=O)OCc1ccccc1 | -0.4
65 | Cc1cc(C)c2c(SCc3ccc(Cl)cc3Cl)nc(N)nc2n1 | 44.8
66 | CC(=O)Nc1c(C)ccc([N+](=O)[O-])c1C | 13.5
